Source: PubChem BioAssay AID588795 (National Center for Advancing Translational Sciences (NCATS), 2011)
Values joined by “and” are separate entries in the source; they are usually repeats but may differ in a detail not shown here. Equal values may be shown once. Screen size: about 390,000 compounds; about 1,400 (0.36%) were called active. Roughly 2% stayed inconclusive and do not appear here. The sample holds actives, similar compounds and a random draw of the others, so the mix is not that of the screen. Calls follow the shape of the dose curve; as a rule, active = well fitted inhibition curve with a large enough effect; inconclusive = small, poorly fitted or top-dose-only effect; inactive = no such curve, though single readings can be large or run the other way. A structure can be active in one record and inactive in another.

Target: Flap endonuclease 1 (Homo sapiens) (UniProt P39748)
Sequence (P39748 whole entry, looked up): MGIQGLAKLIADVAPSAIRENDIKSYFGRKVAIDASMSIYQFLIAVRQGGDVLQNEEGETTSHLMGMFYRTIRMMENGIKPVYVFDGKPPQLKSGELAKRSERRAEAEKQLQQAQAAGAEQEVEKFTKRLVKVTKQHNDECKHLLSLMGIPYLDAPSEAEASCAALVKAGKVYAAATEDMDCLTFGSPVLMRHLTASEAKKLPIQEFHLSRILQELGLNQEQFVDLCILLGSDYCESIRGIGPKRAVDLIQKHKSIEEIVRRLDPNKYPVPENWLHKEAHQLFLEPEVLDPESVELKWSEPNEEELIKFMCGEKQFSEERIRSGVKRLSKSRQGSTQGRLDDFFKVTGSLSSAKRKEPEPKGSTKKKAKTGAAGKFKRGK
Test: qHTS Assay for the Inhibitors of Human Flap endonuclease 1 (FEN1). Also: nearly all actives have a fitted effect of over 65% in size.
Details: Recombinant FEN1 flap cleavage, fluorescence, 15 min; series mostly up to 114 µM; activity change, negative = inhibition: at the top concentration
From the text: The major human flap endonuclease FEN1 is an efficient structure-specific enzyme that recognizes and cleaves a 5'-unannealed DNA flap. It belongs to the RAD2 family nucleases, which are involved in DNA metabolism and are highly conserved in prokaryotes and eukaryotes. FEN1 is a key enzyme in DNA replication, repair and maintenance of genomic stability. 5'-flap removal by FEN1 is critical for Okazaki fragment processing during lagging strand DNA synthesis, long-patch base excision repair (LP BER), and regulating or facilitating recombination events. […] Deletion of the yeast FEN1 gene, i.e. rad27, results in an increased frequency of short DNA (3-32 bp) repeats, micro- and mini-satellite formation, trinucleotide repeat expansion, spontaneous recombination events, and a severe growth defect in association with cell cycle arrest in late S/G2 phase. […] Cells from fen1-/- blastocysts show increased apoptotic cell death after ionizing radiation treatment, and chicken cells lacking the fen1 gene are hypersensitive to DNA alkylating agents, e.g. methylmethane sulfonate (MMS) and N-methyl-N'-nitro-N-nitrosoguanidine (MNNG), as well as hydrogen peroxide.
NIH Chemical Genomics Center [NCGC]
NIH Molecular Libraries Probe Centers Network [MLPCN]
Assay Submitter (PI): David Wilson, National Institute of Aging
Three uL of reagents (buffer in column 3 and 4 as negative control and 10 nM FEN1 in columns 1, 2, and 5-48) were dispensed into 1,536-well black solid-bottomed plate. Compounds (23 nL) were transferred via Kalypsys pin tool equipped with 1536-pin array (10 nL slotted pins, V&P Scientific, San Diego, CA). The plates were then incubated for 15 min at room temperature, and 1 uL substrate (50 nM final concentration) were added to start the reaction read twice at 0 min read and 15 min on ViewLux reader. Throughout the screen, reagent bottle and all liquid lines were chilled and made light-tight to minimize reagent degradation. All screening operations were performed on a fully integrated robotic system (Kalypsys, San Diego, CA) containing one RX-130 and two RX-90 anthropomorphic robotic arms (Staubli, Duncan, SC). Library plates were screened starting from the lowest and proceeding to the highest concentration, and a "double-dipping" step of the highest concentration was required to access higher concentrations of compounds. Vehicle-only plates, with DMSO being pin-transferred to the entire column 5-48 compound area, were inserted uniformly at the beginning and the end of each library in order to monitor for and record any shifts in the background, which can be affected by reagent dispensers or loss in enzyme activity overtime. Screening data was corrected, normalized, and concentration-effect relationships were derived by using publicly-available curve fitting algorithms developed in-house (http://ncgc.nih.gov/pub/openhts). A four parameter Hill equation was fitted to the concentration-response data by minimizing the residual error between the modeled and observed responses.
% is scaled to controls: 0 for no effect and ±100 for the full control effect; potency is read from the fitted curve at half-maximal effect.

| SMILES | activity change, negative = inhibition | Potency |
| --- | --- | --- |
| CC(C)(C)C1CCC(NC(=O)c2cnn3c2NC(=C2CC2)C=C3C(F)F)CC1 (stereo unspecified) | -7.54% (inactive) | – |
| CN(Cc1ccccc1)c1ccc(/C=C/c2ccnc3ccccc23)cc1 | -3.17% (inactive) | – |
| CN(C(=O)CCN1C(=O)/C(=C/c2ccccc2F)SC1=S)C1CCS(=O)(=O)C1 (stereo unspecified) | -11.1% (inactive) | – |
| CN(C)c1ccc(/C=C/c2sc3ccccc3[n+]2C)cc1 | – | 50.1 µM (active) |
| O=C(CCS(=O)(=O)c1ccccc1)N(Cc1cccnc1)c1nc2c(F)cccc2s1 | -0.704% (inactive) | – |
| COc1ccc(Nc2cc(C(=O)NCCCN(C)c3ccccc3)c3ccccc3n2)c(OC)c1 | 1.8% (inactive) | – |
| COc1ccc(OC)c(NC(=O)Cc2cccs2)c1 | -1.63% (inactive) | – |
| OCC(O)C(O)C(O)C(O)C=Nc1ccc(/C=C/c2ccnc3ccccc23)cc1 (stereo unspecified) | 5.86% (inactive) | – |
| Cc1ccc(C=O)cc1Cl | -1.08% (inactive) | – |
| O=C(O)c1cccc(N=NN2CCCCCC2)c1 | -1.46% (inactive) | – |
| C[N+](C)(CCCCCC[N+](C)(C)CCCN1C(=O)c2cccc3cccc(c23)C1=O)CCCN1C(=O)c2cccc3cccc(c23)C1=O | – | 2.51 µM (active) |
| CCCCNC(=O)Cn1c(SCc2cccc(Cl)c2)nc2ccncc21 | -5.18% (inactive) | – |
| O=C(O)C(c1ccccc1)N1C(=O)/C(=C\c2ccc(-c3cccc(Cl)c3)o2)SC1=S (stereo unspecified) | – | 17.8 µM (active) |
| O=C(NCCSc1ccccc1)c1ccco1 | -3.87% (inactive) | – |
| CCOc1ccc(NC(=O)c2ncoc2-c2ccco2)cc1 | -10.3% (inactive) | – |
| CCN(CC)N=Nc1cccc(NC(C)=O)c1 | – | 89.1 µM (active) |
| O=C1CCC[C@@H]2C[C@@]3(C[C@@H]4CCN1[C@H]24)Nc1ccccc1NC3=NCc1ccccc1 | -1.02% (inactive) | – |
| CSc1n[nH]c(-c2ccco2)n1 | 7.75% (inactive) | – |
| Cc1ccc(-c2nn(-c3ccccc3)cc2/C=C2\SC(=S)N(CCCCCC(=O)O)C2=O)o1 | – | 31.6 µM (active) |
| OC[C@@H]1O[C@H](n2cnc3c(SCc4ccccc4)ncnc32)[C@H](O)[C@H]1O | 3.88% (inactive) | – |
| COc1cc2nc(Cl)nc(NC3CC3)c2cc1OC | -7% (inactive) | – |
| OC(CBr)C[n+]1cccc2cc(Br)ccc21 (stereo unspecified) | 12.1% (inactive) | – |
| CC(C)(C)n1ncc2c(=O)n(Cc3ccc(Cl)cc3)cnc21 | – | inactive and 39.8 µM (active) |
| CC1CCCN(C(=O)c2cc(-c3ccco3)nc3ccccc23)C1 (stereo unspecified) | 3.33% (inactive) | – |
| COc1ccc(OC)c(NC(=O)C2CCCN(S(=O)(=O)c3ccc4c(c3)CCCC(=O)N4)C2)c1 (stereo unspecified) | 13.2% (inactive) | – |
| CC1(C)C=Cc2c(ccc(C(=O)/C=C/c3ccccc3)c2O)O1 | -7.78% (inactive) | – |

| SMILES | activity change, negative = inhibition | Potency |
| --- | --- | --- |
| O=C(NCCc1ccccc1)c1ccc2c(c1)N(Cc1ccccc1)C(=O)c1ccccc1S2(=O)=O | -10.8% (inactive) | – |
| O=C(O)C1=C/C(=C/C=[N+]2c3cc(O)c(O[C@H]4OC(CO)[C@@H](O)[C@@H](O)[C@@H]4O)cc3C[C@@H]2C(=O)[O-])C[C@H](C(=O)O)N1 (stereo partly specified) | -16.4% (inactive) | – |
| COC(=O)c1ccccc1NS(=O)(=O)c1ccc2[nH]c(=O)[nH]c2c1 | -6.85% (inactive) | – |
| COc1ccc(CCNc2ncnc3c2cnn3-c2ccc(C)cc2)cc1 | -15.5% (inactive) | – |
| CC(=O)Nc1cccc(C(=O)OCC(=O)c2ccc3c(c2)OCO3)c1 | 1.33% (inactive) | – |
| O=C1/C(=C\c2ccccc2Cl)SC(=S)N1CCC(=O)N1CCCc2ccccc21 | 2.46% (inactive) | – |
| CCOC(=O)c1ccc(CS(=O)c2ccc(Cl)cc2)o1 (stereo unspecified) | 2.29% (inactive) | – |
| CCCCOc1ccc(CN2C(=O)C(=O)c3cc(Br)cc(C)c32)cc1OC | -12.5% (inactive) | – |
| CCOc1ccc(NC(=O)CSc2nnc3c(n2)[nH]c2ccc(S(=O)(=O)N4CCOCC4)cc23)cc1 | -18% (inactive) | – |
| O=S(=O)(c1cccc(C(F)(F)F)c1)N1CCN(c2nc(-c3cccs3)nc3ccccc23)CC1 | -7.49% (inactive) | – |
| CN(C)C1=C2C=CC=CC2/C(=C2/C=Cc3ccccc32)C=C1 (stereo unspecified) | 16.4% (inactive) | – |
| COc1ccccc1Nc1cc(C(=O)NCCCN(C)C2CCCCC2)c2ccccc2n1 | 3.77% (inactive) | – |
| COC(=O)c1ccc2c(c1)N(CC(=O)Nc1ccc(C)c(C)c1)C(=O)c1ccccc1S2 | 7.24% (inactive) | – |
| CCOC(=O)c1c(Cc2ccc(Cl)cc2)c[nH]c1C | – | 89.1 µM (active) |
| Cc1nc([N+](=O)[O-])cn1CC(=O)Nc1ccc2c(c1)OCO2 | -12.8% (inactive) | – |
| Cn1cccc1/C=C1\SC(=S)N(NC(=O)c2ccc(Cl)cc2)C1=O | 3.67% (inactive) | – |
| O=C(CSc1nc(=O)n(Cc2cccnc2)c2c1CCC2)Nc1ccc(F)cc1F | -2.33% (inactive) | – |
| CCOC(=O)c1sc2nc(CSCC(=O)OCc3ccc(C(=O)OC)o3)[nH]c(=O)c2c1C | -1.9% (inactive) | – |
| O=C(Nc1ccc(N2CCOCC2)cc1)c1ccc(-c2ccccc2[N+](=O)[O-])o1 | -16% (inactive) | – |
| O=C1CSC(=S)N1/N=C/c1ccc(O)c([N+](=O)[O-])c1 | – | 28.2 µM (active) |
| CSc1nnc(SCc2nc3sc(C(=O)O)c(C)c3c(=O)[nH]2)s1 | – | 20 µM (active) |
| Cc1ccc(-n2ncc3c(NCCCn4ccnc4)ncnc32)cc1Cl | -5.38% (inactive) | – |
| CC1(OC(=O)CCc2ccccc2)C(=O)C=C2C=C(c3ccc(C#N)cc3)N(CCc3ccccn3)C=C2C1=O (stereo unspecified) | 6.95% (inactive) | – |
| O=C1O/C(=C\c2ccc(O)cc2)C(O)=C1c1ccc(O)cc1 | -7.29% (inactive) | – |
| Brc1cccc[n+]1Cc1cccc(C[n+]2ccccc2Br)c1 | -22.5% (inactive) | – |
